Pf growth 48h – inhibits P. falciparum growth in the first generation, 48 h. 310,000 compounds, 5.9% hits. P. falciparum luciferase growth in erythrocytes, 48 h. Potency, µM (titrated, usually from 28.7 µM), most hits filed as inhibitors
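Read-out is firefly luciferase luminescence from an integrated reporter in P. falciparum, so falling signal marks reduced parasite growth. Infected erythrocytes were at 2% hematocrit and 0.1% parasitemia (final) in Albumax-supplemented RPMI 1640.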
SARS PLP yeast – SARS-CoV PLP inhibition in yeast | S. cerevisiae expressing SARS-CoV PLpro, growth rescue | Potency, µM (doses to about 32.9 µM), usual class: activators | 330,000 compounds, 0.19% hits; calls by dose curve; also: nearly all actives have a fitted effect of over 55% in size
Pf growth 96h – P. falciparum growth inhibition at 96 hours | P. falciparum luciferase reporter growth, 96 h | Potency, µM (doses to about 28.7 µM), most hits filed as inhibitors | 320,000 compounds, 6.9% hits | AID 504834
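Parasite growth measured via integrated firefly luciferase reporter in P. falciparum. Infected erythrocytes at 2% hematocrit, 0.05% parasitemia final were treated 96 hours at 37 C under 5% CO2, and luminescence was read.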
Sm TGR inh – blocks Schistosoma mansoni thioredoxin glutathione reductase | Q962Y6 | purified TGR, DTNB reduction, TNB absorbance 405 nm | Potency, µM (highest dose often 114 µM), most hits filed as inhibitors | 360,000 compounds, 3% hits | AID 485364; also: nearly all actives have a fitted effect of over 60% in size
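Kinetic colorimetric format: TGR-catalysed, NADPH-driven DTNB reduction monitored via TNB absorbance. Enzyme dispensed at 20 nM; compound exposure 15 min at room temperature before reaction start.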
Numbers stand for hits. This is a sample that favours compounds with a hit; in the whole collection about 12% have one here. Unless noted, calls follow the shape of the dose curve; as a rule, active = well fitted curve in the direction sought with a large enough effect; inconclusive = small, poorly fitted or top-dose-only effect, or another doubt; inactive = no such curve, though single readings can be large; an effect the other way counts as inactive or inconclusive.

For Cc1ccc(NC(=O)COC(=O)c2ccc(-n3nc(C)cc3C)cc2)c(F)c1 the results were SARS PLP yeast inactive.
For Cc1cc(N2C(=O)c3ccc(C(=O)Nc4ccccc4O)cc3C2=O)no1 the results were Pf growth 48h inconclusive, SARS PLP yeast inactive, Pf growth 96h inactive and Sm TGR inh inactive.
For Cc1cc(C)c(NC(=O)CN2C(=O)C3(SCC(=O)N3c3ccc(F)cc3)c3ccccc32)c(C)c1 (centres undefined) the results were Sm TGR inh inactive.
COc1ccc2nc(NC(=O)C3CCCN(S(=O)(=O)c4c(C)noc4C)C3)sc2c1 (centres undefined) was read as Pf growth 48h inconclusive, SARS PLP yeast inactive, Pf growth 96h inactive and Sm TGR inh inactive.
Screening Cc1ccc(NC(=O)c2cnc(SCC(=O)N3CCCc4ccccc43)n(C)c2=O)cc1C returned Sm TGR inh inactive.
`C[n+]1ccc(/C=N/Nc2nc(Cl)c(C#N)c(Cl)c2Cl)cc1` gave Pf growth 48h inactive, SARS PLP yeast inactive, Pf growth 96h inactive and Sm TGR inh 11µM.
For CCn1c(CCc2ccccc2)n[nH]c1=S the results were Pf growth 48h inactive, SARS PLP yeast inactive, Pf growth 96h 10.4µM and Sm TGR inh inactive.
Screening CCCNC(=O)c1c(N)n(-c2ccc3c(c2)OCO3)c2nc3ccccc3nc12 returned Pf growth 48h 8.3µM, SARS PLP yeast inactive, Pf growth 96h 4.1µM and Sm TGR inh inactive.
`O=C(N/N=C/c1ccc(Br)s1)c1c[nH]c2ccccc12` gave Pf growth 48h inactive, SARS PLP yeast inactive, Pf growth 96h inactive and Sm TGR inh inactive.
CCC(=O)N1CCc2cc(S(=O)(=O)NCCC(=O)NC(C)c3ccccc3)ccc21 (centres undefined) was read as Sm TGR inh inactive.
`Cc1ccc(S(=O)(=O)N2CCN(c3ccc4nnc(-c5ccccc5)n4n3)CC2)cc1` gave SARS PLP yeast inactive, Pf growth 96h inconclusive and Sm TGR inh inactive.
For BrCC1C[n+]2c(SCc3ccccc3)nc3sc4c(c3c2O1)CCCC4 (centres undefined) the results were Pf growth 48h inactive, SARS PLP yeast inactive, Pf growth 96h inactive and Sm TGR inh 32µM.
CC1(C)CC(=O)c2cc(C(=O)Nc3ccc(Cl)cc3)c(=O)[nH]c2C1 was read as Sm TGR inh inactive.
O=S(=O)(c1ccccc1)c1nc(-c2ccco2)oc1NCc1ccccc1 was read as SARS PLP yeast inactive, Pf growth 96h 8.3µM and Sm TGR inh 35µM.
`CCCCCCCCCCCCCCCC[N+](C)(C)Cc1ccccc1` gave Pf growth 48h 1.7µM and Pf growth 96h 3µM.
For O=C(Nc1cc([N+](=O)[O-])ccc1Cl)C(Sc1ccccc1)c1ccccc1 (centres undefined) the results were Pf growth 48h inactive, SARS PLP yeast inactive, Pf growth 96h inactive and Sm TGR inh inactive.
`CN(C(=O)Cn1cnc2ccccc2c1=O)C1CCS(=O)(=O)C1` (centres undefined) gave Pf growth 48h inactive, SARS PLP yeast inactive, Pf growth 96h inactive and Sm TGR inh inactive.
For CC1CCN(C(=O)C2CCCN(c3ncnc4c3nc3n4CCCCC3)C2)CC1 (centres undefined) the results were Pf growth 48h inactive, SARS PLP yeast inconclusive, Pf growth 96h 9.28µM and Sm TGR inh inactive.
`CCN1CCN(C(c2cccc(OC)c2)c2c(O)cc(C)n(Cc3ccco3)c2=O)CC1` (centres undefined) gave Sm TGR inh 5.6µM.
CC(=O)N1CCN(S(=O)(=O)c2cccc(C(=O)NC3CC3)c2)CC1 was read as Pf growth 48h inactive, SARS PLP yeast inactive, Pf growth 96h inactive and Sm TGR inh inactive.
CC1CC(=O)Nc2ccccc2N1S(=O)(=O)c1ccccc1 (centres undefined) was read as Pf growth 48h inactive, SARS PLP yeast inactive, Pf growth 96h inactive and Sm TGR inh inactive.
`NC(CO)(CO)CO` gave Pf growth 48h inactive and Pf growth 96h inactive.
`CCO[C@@H]1OC(C(=O)NCc2ccccc2)=C[C@H](c2cn(C(C)=O)c3ccccc23)[C@H]1CCCO` gave Pf growth 48h 5.2µM, SARS PLP yeast inactive, Pf growth 96h 4.1µM and Sm TGR inh inactive.
`Clc1cccc(C2Nc3cccc4cccc(c34)N2)c1Cl` gave Pf growth 48h inconclusive, SARS PLP yeast inactive, Pf growth 96h inconclusive and Sm TGR inh inactive.
Screening COc1ccccc1NC(=O)C1Cc2ccccc2CN1C(=O)c1ccco1 (centres undefined) returned Pf growth 48h inconclusive, SARS PLP yeast inactive, Pf growth 96h inactive and Sm TGR inh 32µM.

High-throughput results: PubChem BioAssay, National Center for Advancing Translational Sciences (NCATS)
